Results filed as inconclusive are left out. Active and inactive are the calls of the source. Unless noted, the call rests on the fitted dose curve; in most records, active means well fitted curve in the direction sought with a large enough effect in the repeat runs; inconclusive means weak or mixed curves; inactive means no such curve, though single readings can be large; an effect the other way counts as inactive or inconclusive.
Legend:
[1] = qHTS assay for small molecules that induce genotoxicity in human embryonic kidney cells expressing luciferase-tagged ATAD5 (AID 651632); further: nearly all actives have a fitted effect of over 15% in size
Outline: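 Concentration-response screen for ATAD5 upregulation in HEK293T luciferase reporter cells; 16 hr treatment at 37C, then luminescence after 30 min with Amplite at room temperature.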

[2] = qHTS assay for small molecule agonists of the p53 signaling pathway - cell viability (AID 651633; calls by dose curve; further: nearly all actives have a fitted effect of over 30% in size; further: potency means the concentration at half of the fitted maximal effect;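 on activity change, negative = cytotoxicity: p53RE-bla HCT reporter cells with a stable beta-lactamase p53 reporter; series mostly up to about 83 µM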)
Outline: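 p53RE-bla cells were treated with compound for 16 hours at 37 C. Cytotoxicity was then measured as CellTiter-Glo luminescence after 30 min at room temperature.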

[3] = qHTS assay for small molecules that induce genotoxicity in human embryonic kidney cells expressing luciferase-tagged ATAD5 - cell viability (AID 651634; calls by dose curve; further: nearly all actives have a fitted effect of over 25% in size; further: potency means the concentration at half of the fitted maximal effect)
Outline: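 15.5 hr compound or vehicle exposure of HEK293T cells expressing luciferase-tagged ATAD5 at 37C; live-cell protease activity is read by fluorescence after 30 min of CellTiter-Fluor.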

[4] = qHTS assay to test for compound auto fluorescence at 590 nm (red) in HepG2 cells (AID 720674)
Outline: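 HepG2 cells, 2,000 per well in MEM with 10% FBS, attached overnight at 37 C, then got 23 nL compound or DMSO. After 1 hr at 37 C, 5% CO2, red fluorescence was read at 540/590 nm against Rose Bengal sodium as reference.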

[5] = qHTS assay to test for compound auto fluorescence at 535 nm (green) in HepG2 cells (AID 720675)
[6] = qHTS assay to test for compound auto fluorescence at 460 nm (blue) in HEK293 cells (AID 720678); further: potency means the concentration at half of the fitted maximal effect
Outline: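 HEK293 cells (2,000/well, medium with 10% dialyzed FBS) attached 4-5 hr, then exposed to compound overnight at 37C, 5% CO2. Blue fluorescence read at 405/460 nm, with triamterene as reference fluorophore.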

[7] = qHTS assay for small molecule disruptors of the mitochondrial membrane potential - cell viability (AID 720634; calls by dose curve;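 further: human HepG2 liver cancer cells; series mostly up to about 83 µM; nearly all actives have a fitted effect of over 20% in size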)
Outline: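 In this qHTS format, HepG2 cells plated overnight were pinned with compound, incubated 1 hr, and assayed for ATP luminescence with CellTiter-Glo after m-MPI dye addition.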

[8] = qHTS assay to test for compound auto fluorescence at 590 nm (red) in HEK293 cells (AID 720679)
Outline: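 HEK293 cells (2,000/well, 10% dialyzed FBS) attached 4-5 hr, then dosed with compound or DMSO and incubated overnight at 37C, 5% CO2. Red fluorescence read at 540/590 nm, Rose Bengal sodium as reference fluorophore.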

[9] = qHTS assay for small molecule disruptors of the mitochondrial membrane potential (AID 720635); further: potency means the concentration at half of the fitted maximal effect
Outline: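 HepG2 cells exposed to compound 1 hr at 37C, then Mito-MPS dye 30 min. Ratio read of aggregate (540/590 nm) versus monomer (490/535 nm) fluorescence.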
On the % scale 0 is the no-effect control and ±100 the full control effect; tags describe the fitted curve by direction and shape or compound fluorescence and quenching.

CC1=CC[C@@H]2C[C@H]1C2(C)C
inactive: activation [1] -0.905% [at 17.9 µM] | activity change, negative = cytotoxicity [2] 5.84% [at 17.9 µM] | activity, negative = cytotoxicity [3] -7.96% [at 17.9 µM] | fluorescence, relative to Rose Bengal [4] -0.0358% [at 18.6 µM] | fluorescence, % of fluorescein control [5] 0.0991% [at 18.6 µM] | fluorescence, % of triamterene [6] -0.0033% [at 18.6 µM]

CCOC(=O)c1c(N)sc2c1CCN(Cc1ccccc1)C2
active: Potency [6] 14.1 µM [fluorescent]
inactive: Potency [1] | Potency [2] | Potency [3] | outcome [7] | outcome [4] | outcome [8]

CC(C)COC(=O)c1ccc(O)cc1
inactive: Potency [1] | Potency [2] | Potency [3] | outcome [4] | Potency [6] | outcome [8]
active: Potency [9] 12.2 µM

COc1ccc(/C=C/C(=O)c2ccc(OC)cc2OC)cc1
active: Potency [9] 13.3 µM
inactive: Potency [1] | Potency [2] | outcome [7] | outcome [4] | outcome [5] | Potency [6] | outcome [8]

O=C(c1ccccc1)C1CCC1
inactive: Potency [1] | Potency [2] | outcome [7] | Potency [9] | outcome [4] | outcome [5] | Potency [6] | outcome [8]

CCCCCCCC(=O)Oc1c(Br)cc(C#N)cc1Br
inactive: Potency [1] | Potency [2] | outcome [4] | outcome [5] | Potency [6] | outcome [8]
active: Potency [9] 12.1 µM

C=CCOC(=O)COCCC(C)C
inactive: Potency [1] | Potency [3] | outcome [7] | outcome [4] | outcome [5] | Potency [6]

O=C(O)CNC(=O)c1ccccc1I
inactive: Potency [1] | Potency [2] | Potency [3] | outcome [7] | outcome [4] | Potency [6]

O=C1CC[C@@H](C(=O)O)N1
inactive: Potency [1] | Potency [2] | Potency [3] | outcome [4] | outcome [5] | Potency [6] | outcome [8]

Oc1ccc2c(c1)Cc1ccccc1-2
inactive: Potency [3] | outcome [4] | outcome [5] | Potency [6] | outcome [8]
active: Potency [9] 27.3 µM

CN1CCCN(C(c2ccccc2)c2ccc(Cl)cc2)CC1 (stereo unspecified)
inactive: Potency [1] | Potency [3] | outcome [7] | outcome [4] | outcome [5] | Potency [6] | outcome [8]

Cc1ccccc1S(N)(=O)=O
inactive: Potency [2] | Potency [3] | outcome [7] | outcome [4] | outcome [5] | Potency [6]

O=C1OC(=O)c2c(Br)c(Br)c(Br)c(Br)c21
inactive: Potency [2] | Potency [3] | outcome [7] | Potency [9] | outcome [4] | outcome [5] | Potency [6] | outcome [8]

CC1CCC(C(C)CS)CC1S (stereo unspecified)
inactive: Potency [1] | Potency [9] | outcome [4] | outcome [5] | Potency [6] | outcome [8]
active: Potency [2] 54.5 µM

CCCCCCCCCCCC(=O)OCC(O)CO (stereo unspecified)
inactive: Potency [1] | Potency [2] | Potency [3] | outcome [7] | outcome [4] | outcome [5] | Potency [6] | outcome [8]

Nc1ccc(F)cc1
inactive: Potency [2] | Potency [3] | outcome [7] | outcome [4] | outcome [5] | Potency [6] | outcome [8]

CC(CN(CCN(CC(C)OCCO)CC(C)OCCO)CC(C)OCCO)OCCO (stereo unspecified)
inactive: Potency [1] | Potency [2] | outcome [7] | outcome [4] | outcome [5] | Potency [6]

CC(C)(C)C(O)/C=C/c1ccc2c(c1)OCO2 (stereo unspecified)
inactive: Potency [1] | Potency [2] | Potency [3] | outcome [7] | outcome [4] | outcome [5] | Potency [6] | outcome [8]

O[C@@H](CNC[C@H](O)[C@H]1CCc2cc(F)ccc2O1)[C@@H]1CCc2cc(F)ccc2O1
inactive: Potency [1] | Potency [3] | outcome [7] | outcome [4] | outcome [5] | Potency [6] | outcome [8]

CCCCCCCCCCCCCC(=O)OCC(O)CO (stereo unspecified)
inactive: Potency [1] | Potency [2] | Potency [3] | outcome [7] | outcome [4] | Potency [6] | outcome [8]

CC(=O)NNC(C)=O
inactive: Potency [1] | Potency [2] | Potency [3] | outcome [7] | outcome [4] | Potency [6] | outcome [8]

CCCCCCCCCCCCCOS(=O)(=O)O
active: Potency [2] 68.6 µM
inactive: Potency [1] | Potency [3] | outcome [7] | outcome [4] | outcome [5] | Potency [6] | outcome [8]

COC(=O)C1=C(C)NC(C)=C(C(=O)OC(C)(C)CN(C)CCC(c2ccccc2)c2ccccc2)C1c1cccc([N+](=O)[O-])c1 (stereo unspecified)
active: Potency [9] 5.96 µM
inactive: Potency [1] | outcome [4] | outcome [5] | Potency [6] | outcome [8]

O=C(O)c1cc(Cl)cc(Cl)c1O
inactive: Potency [1] | Potency [2] | Potency [3] | outcome [7] | outcome [4] | Potency [6] | outcome [8]

CCN(CC)CCOc1ccccc1C(=O)CCc1ccccc1
inactive: Potency [1] | Potency [2] | Potency [3] | outcome [7] | outcome [4] | Potency [6]

CCN(CC)C(=O)/C(C#N)=C/c1cc(O)c(O)c([N+](=O)[O-])c1
inactive: Potency [2] | outcome [4] | Potency [6] | outcome [8]
active: Potency [3] 26.6 µM

CCCCCCCCCCCSCC(=O)O
inactive: Potency [1] | Potency [3] | outcome [7] | outcome [4] | Potency [6] | outcome [8]

COc1cc(NC(C)CCCN)c2ncccc2c1 (stereo unspecified)
inactive: Potency [1] | Potency [3] | fluorescence, relative to Rose Bengal [4] -0.0926% [at 18.6 µM] | fluorescence, % of fluorescein control [5] -0.0145% [at 18.6 µM] | fluorescence, % of triamterene [6] 1.22% [at 18.6 µM] | fluorescence, % of fluorescent control [8] -0.0138% [at 18.6 µM]

CCC(Cl)CC(Cl)C(Cl)C(Cl)C(Cl)C(C)Cl (stereo unspecified)
inactive: activation [1] 8.79% [at 17.9 µM] | activity, negative = cytotoxicity [3] 13% [at 17.9 µM] | activity change, negative = cytotoxicity [7] -14.9% [at 17.9 µM] | fluorescence, relative to Rose Bengal [4] 0.266% [at 13.4 µM] | fluorescence, % of fluorescein control [5] -0.0606% [at 13.4 µM] | fluorescence, % of triamterene [6] 0.1% [at 13.4 µM]

COc1cc(OC)c2ccc(=O)oc2c1
inactive: Potency [1] | Potency [2] | Potency [3] | outcome [7] | outcome [4] | outcome [5] | outcome [8]

CN1C(CSCC(F)(F)F)Nc2cc(Cl)c(S(N)(=O)=O)cc2S1(=O)=O (stereo unspecified)
inactive: Potency [1] | Potency [3] | outcome [7] | Potency [9] | outcome [4] | outcome [5] | Potency [6] | outcome [8]

— PubChem BioAssay (Tox21)
